From the supplement of paper PMC6555819

Key:
Experiment in all cases: PBM binding z-score (relative to random genomic background probes); higher = stronger binding; sequences stand for … in GC…GCGATTGACAGCGTAGAATGAAGG
[1] = system: FXR:RXRa (NR concentration 270 nM, RXRa partner concentration 90 nM)
Summary of the method: (§1)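 Each nuclear receptor dimer, without ligand, was incubated for 1 h on custom Agilent 4×180K protein-binding microarrays. Binding was detected with antibodies against each partner (one per run), and scanned fluorescence was regression-normalized. The binding z-scores are referenced to random human genomic background probes.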

[2] = system: LXRa:RXRa (NR concentration 270 nM, RXRa partner concentration 90 nM)
Summary of the method: as §1

[3] = system: LXRa homodimer (NR concentration 270 nM)
Summary of the method: as §1

[4] = system: LXRb:RXRa (NR concentration 270 nM, RXRa partner concentration 90 nM)
Summary of the method: as §1

[5] = system: LXRb homodimer (NR concentration 270 nM)
Summary of the method: as §1

[6] = system: PPARa:RXRa (NR concentration 270 nM, RXRa partner concentration 90 nM)
Summary of the method: as §1

[7] = system: PPARg:RXRa (NR concentration 180 nM, RXRa partner concentration 90 nM)
Summary of the method: as §1

[8] = system: PPARg:RXRa 270nM:90nM, anti-RXR (NR concentration 270 nM, RXRa partner concentration 90 nM)
Summary of the method: as §1

[9] = system: PPARg:RXRa 30nM:10nM, anti-RXR (NR concentration 30 nM, RXRa partner concentration 10 nM)
Summary of the method: as §1

[10] = system: PPARg:RXRa 90nM:30nM, anti-RXR (NR concentration 90 nM, RXRa partner concentration 30 nM)
Summary of the method: as §1

Sequence	PBM binding z-score [1]	PBM binding z-score [2]	PBM binding z-score [3]	PBM binding z-score [4]	PBM binding z-score [5]	PBM binding z-score [6]	PBM binding z-score [7]	PBM binding z-score [8]	PBM binding z-score [9]	PBM binding z-score [10]
TCGAGTAGGTTAGGTGCATTCAGAATGGCGTCGA	-0.264	-0.0402	-0.55	0.172	-1.05	0.236	-0.209	0.709	0.736	0.505
TTACCAAGGTGACAGGTCGTTGATGCACGCCTTG	0.924	1.02	0.111	0.582	-0.664	2.56	3.23	4.37	1.99	3.62
ACTAGTTGGTCAGCTGAGGCCACACACAATTCGG	0.531	-0.313	-0.2	-0.129	-0.143	-0.0104	0.761	-0.157	-0.382	-0.207
TTACCAAGCTGAAGGTCGTTGATCCCTCTGTAGA	1.61	1.68	-0.245	1.04	-0.907	1.03	0.527	2.36	0.492	1.8
GCTATTAGTTGAAAGGACAACCGAATGATTCTCG	-0.0393	-0.0503	-0.151	-0.41	-0.0299	0.0455	0.857	1.45	0.556	0.958
AGTCAAAGTTAATCTAGGTAACGTAAGATATGCT	0.59	0.213	-0.267	-0.245	-0.44	1.29	1.78	1.41	0.619	0.829
ACAGACAGGTGATGAAGGTAATTCAGGCTATCAT	-0.202	-0.317	-0.115	-0.471	-0.286	0.215	0.583	-0.256	0.0788	-0.356
GCAGACAGGTGATACGCAGGTAACTCAGGGTGGC	-0.378	-0.342	-0.563	-0.687	-1.16	-0.129	0.508	-0.512	-0.33	-0.762
TGAATGAGGTTATTAGATCAGGGAACGTTGCAAA	1.98	1.62	0.0291	1.3	0.0407	3.09	2.46	2.61	0.886	1.65
AGAATGAGGTTACCAAAGATCAAGGAAACGCTTG	2.13	7.01	0.25	4.24	-0.325	3.7	2.89	3.09	1.08	2.26
TGAATGAGGTTAAAGATCAGGGAACGTGGCGTCG	3.08	2.42	-0.304	1.71	0.375	4.63	5.54	6.57	4.6	6.57
GTACCAAGGTGAATAGGTCGGTGATGAGTAGGCG	0.606	0.247	-0.139	0.125	-0.619	1.64	1.24	1.29	0.291	0.711
CCGACTGGGGCAGAAAGGTAACCATACCATCCGG	-0.151	-0.447	-0.528	-0.363	-1.18	0.647	1.05	1.25	-0.0627	0.913
